Test results published in PubChem BioAssay (NCATS).
Inconclusive results are not listed. Calls of active or inactive are those of the source. Calls come from the whole dose curve; as a rule, active = well fitted cell-killing curve with a large enough effect; inconclusive = small, poorly fitted or top-dose-only effect, or effect the other way; inactive = flat fitted curve, though single readings scatter.

Experiments:
Assay in all cases: Primary qHTS to identify gynecologic anti-cancer compounds using libraries of approved drugs and bioactive compounds (AID 1345084); note: nearly all actives have a fitted effect of over 55% in size
Settings in all cases: Gynecologic cancer cell panel viability, ATPlite luminescence, 48 h; series mostly up to 57.5 µM
[1] = tested on: OV90
In short: (§1)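 Cytotoxicity screen measuring ATP content by luciferase luminescence. Each compound is applied at five concentrations for 48 h at 37 C with 5% CO2.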

[2] = tested on: PA-1
In short: as §1

[3] = tested on: SKOV3
In short: as §1

[4] = tested on: Tov-21-G
In short: as §1

[5] = tested on: Tov112D
In short: as §1
% is set by controls: 0 for no effect and ±100 for the full control effect.

COc1cc(O)c([C@@H](CC(=O)N2CC(C)CC(C)C2)c2ccc3c(c2)OCO3)c(OC)c1 (stereo not given in full)
inactive: Potency [1] | Potency [2] | Potency [3] | Potency [4] | Potency [5]

CCc1c(C)nc2c(-c3cnn(-c4cc(CO)ccn4)c3)c[nH]n2c1=O
inactive: Potency [1] | Potency [2] | Potency [3] | Potency [4] | Potency [5]

Cc1ccc(F)cc1C(=O)Nc1ccc(C(=O)N2Cc3cccn3Cc3ccccc32)c(Cl)c1
inactive: Potency [1] | Potency [2] | Potency [3] | Potency [4] | Potency [5]

C/C=C/c1cc(OC)c2c(c1)[C@@H](C)[C@@H](c1ccc(O)c(OC)c1)O2
inactive: Potency [1] | Potency [2] | Potency [3] | Potency [4] | Potency [5]

Cc1cc(Nc2nc(NC(C)c3ncc(F)cn3)ncc2Cl)n[nH]1 (stereo not given)
inactive: Potency [1] | Potency [2] | Potency [3] | Potency [4] | Potency [5]

CC1OC(OC2C(O)C(OC3CCC4(C)C(CCC5(C)C4CC=C4C6CC(C)(COC7OC(CO)C(O)C(O)C7O)CC(O)C6(C)CCC45C)C3(C)C)OC(C(=O)O)C2O)C(O)C(O)C1OC1OCC(O)C(O)C1O (stereo not given)
inactive: activity change, negative = cytotoxicity [1] 0.532% [at 11.6 µM] | activity change, negative = cytotoxicity [2] 13.5% [at 11.6 µM] | activity change, negative = cytotoxicity [3] 37.6% [at 11.6 µM] | activity change, negative = cytotoxicity [4] 6.66% [at 11.6 µM] | activity change, negative = cytotoxicity [5] 7.29% [at 11.6 µM]

CC(C)(O[C@@H]1O[C@H](CO)[C@@H](O)[C@H](O)[C@H]1O)C(OC(=O)/C=C\c1ccc(O)cc1)C(=O)OCc1ccc(O[C@@H]2O[C@H](CO)[C@@H](O)[C@H](O)[C@H]2O)cc1 (stereo not given in full)
inactive: Potency [1] | Potency [2] | Potency [3] | Potency [4] | Potency [5]

CCOc1cc(C)c(Cl)cc1S(=O)(=O)n1cnc2ccccc21
inactive: Potency [1] | Potency [2] | Potency [3] | Potency [4] | Potency [5]
